Reference: publication PMC7862700, “An all-to-all approach to the identification of sequence-specific readers for epigenetic DNA modifications on cytosine”

Legend:
Assay in all cases: DAPPL (digital affinity profiling via proximity ligation, sequencing); 10 mM Tris-HCl pH 7.5, 50 mM NaCl, 1 mM DTT, 4% glycerol, room temperature, 30 min; GST-TFs on glutathione beads, 16-mer random dsDNA library, 0.1% formaldehyde crosslink after washing; high values mean tight binding
FEV = target: T1, FEV (Homo sapiens, UniProt Q99581 1-238); settings: protein: recombinant; tags: N-terminal GST; dsDNA, one strand shown
T1 sequence: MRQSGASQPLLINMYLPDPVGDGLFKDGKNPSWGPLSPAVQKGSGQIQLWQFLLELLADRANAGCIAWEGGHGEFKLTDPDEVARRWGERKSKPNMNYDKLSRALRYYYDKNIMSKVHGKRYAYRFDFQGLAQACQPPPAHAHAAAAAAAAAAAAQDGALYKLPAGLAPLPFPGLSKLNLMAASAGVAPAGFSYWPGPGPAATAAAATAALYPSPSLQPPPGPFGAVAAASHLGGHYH
Procedure, shortened: (§1)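 Each value of binding signal is a hexamer's read frequency for a factor divided by the same hexamer's frequency in the tag-only sample. Barcoded, bead-captured GST fusions of human transcription factors made in yeast were pooled with that sample and incubated with 200 nmole of a random double-stranded 16-mer DNA library in Tris/NaCl/DTT/glycerol buffer at room temperature for 30 min. Washing, 0.1% formaldehyde crosslinking, proximity ligation, PCR and Illumina NextSeq500 sequencing followed.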

ETV5 = ETV5 (Homo sapiens, UniProt P41161 1-510); settings: protein: recombinant; tags: N-terminal GST; dsDNA, one strand shown
Chain of ETV5 (P41161 whole entry): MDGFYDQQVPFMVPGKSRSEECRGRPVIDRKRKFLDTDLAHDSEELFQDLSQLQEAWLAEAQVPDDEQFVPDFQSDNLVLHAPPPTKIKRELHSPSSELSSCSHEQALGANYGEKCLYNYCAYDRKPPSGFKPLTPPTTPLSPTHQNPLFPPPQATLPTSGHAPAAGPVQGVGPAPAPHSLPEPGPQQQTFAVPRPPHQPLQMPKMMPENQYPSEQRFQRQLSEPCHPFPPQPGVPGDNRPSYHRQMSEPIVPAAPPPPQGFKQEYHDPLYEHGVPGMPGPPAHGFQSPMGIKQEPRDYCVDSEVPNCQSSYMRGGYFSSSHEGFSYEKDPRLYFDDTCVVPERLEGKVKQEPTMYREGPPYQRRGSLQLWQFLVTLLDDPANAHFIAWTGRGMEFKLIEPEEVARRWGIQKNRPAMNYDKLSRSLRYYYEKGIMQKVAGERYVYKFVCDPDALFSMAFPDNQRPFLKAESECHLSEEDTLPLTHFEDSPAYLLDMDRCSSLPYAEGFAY
Procedure, shortened: as §1

HSF1 = HSF1 (Homo sapiens, UniProt Q00613 1-529); settings: protein: recombinant; tags: N-terminal GST; chain copies: 3; dsDNA, one strand shown
Chain of HSF1 (Q00613 whole entry): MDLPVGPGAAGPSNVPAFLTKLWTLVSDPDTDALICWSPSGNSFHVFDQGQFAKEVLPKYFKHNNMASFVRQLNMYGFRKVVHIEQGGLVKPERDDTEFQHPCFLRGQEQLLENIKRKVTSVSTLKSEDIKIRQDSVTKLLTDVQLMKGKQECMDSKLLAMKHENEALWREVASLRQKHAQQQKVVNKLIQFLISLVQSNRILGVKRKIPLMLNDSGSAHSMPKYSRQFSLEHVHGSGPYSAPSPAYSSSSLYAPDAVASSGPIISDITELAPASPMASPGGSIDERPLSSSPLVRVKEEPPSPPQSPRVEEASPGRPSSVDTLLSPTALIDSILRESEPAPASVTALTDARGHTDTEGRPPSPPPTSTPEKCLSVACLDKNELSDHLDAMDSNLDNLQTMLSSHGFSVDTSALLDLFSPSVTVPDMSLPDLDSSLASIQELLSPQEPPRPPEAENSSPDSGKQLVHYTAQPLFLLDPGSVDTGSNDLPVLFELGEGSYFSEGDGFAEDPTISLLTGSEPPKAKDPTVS
Procedure, shortened: as §1

SPIC = target: T2, SPIC (Homo sapiens, UniProt Q8N5J4 1-248); settings: protein: recombinant; tags: N-terminal GST; dsDNA, one strand shown
T2 sequence: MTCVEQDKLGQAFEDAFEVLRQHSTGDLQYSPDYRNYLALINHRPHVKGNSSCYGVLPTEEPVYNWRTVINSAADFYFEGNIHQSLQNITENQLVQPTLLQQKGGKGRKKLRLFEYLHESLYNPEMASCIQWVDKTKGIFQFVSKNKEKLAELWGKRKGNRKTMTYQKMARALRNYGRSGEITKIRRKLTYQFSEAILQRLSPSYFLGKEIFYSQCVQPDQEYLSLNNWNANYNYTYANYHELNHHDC
Procedure, shortened: as §1

ELF4 = ELF4 (Homo sapiens, UniProt Q99607 1-663); settings: protein: recombinant; tags: N-terminal GST; dsDNA, one strand shown
Chain of ELF4 (Q99607 whole entry): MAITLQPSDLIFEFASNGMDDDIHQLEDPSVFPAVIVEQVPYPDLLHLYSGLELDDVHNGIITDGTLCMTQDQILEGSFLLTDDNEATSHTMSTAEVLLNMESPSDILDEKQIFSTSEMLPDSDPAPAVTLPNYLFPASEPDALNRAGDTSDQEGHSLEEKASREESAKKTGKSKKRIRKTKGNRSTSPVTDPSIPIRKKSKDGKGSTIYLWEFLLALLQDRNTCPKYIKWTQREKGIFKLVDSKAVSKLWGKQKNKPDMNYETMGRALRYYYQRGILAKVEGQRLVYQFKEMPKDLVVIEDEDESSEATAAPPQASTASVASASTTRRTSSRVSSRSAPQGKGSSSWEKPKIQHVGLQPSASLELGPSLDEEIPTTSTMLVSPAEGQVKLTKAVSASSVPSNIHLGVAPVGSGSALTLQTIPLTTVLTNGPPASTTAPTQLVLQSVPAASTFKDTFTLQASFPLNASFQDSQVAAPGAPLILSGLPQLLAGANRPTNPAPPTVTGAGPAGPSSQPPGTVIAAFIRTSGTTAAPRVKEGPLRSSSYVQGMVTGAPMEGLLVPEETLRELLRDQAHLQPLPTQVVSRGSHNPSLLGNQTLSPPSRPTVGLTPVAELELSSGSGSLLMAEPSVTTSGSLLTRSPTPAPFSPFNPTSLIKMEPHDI
Procedure, shortened: as §1

ELK4 = target: T3, ELK4 (Homo sapiens, UniProt P28324-2 1-405); settings: protein: recombinant; tags: N-terminal GST; dsDNA, one strand shown
T3 sequence: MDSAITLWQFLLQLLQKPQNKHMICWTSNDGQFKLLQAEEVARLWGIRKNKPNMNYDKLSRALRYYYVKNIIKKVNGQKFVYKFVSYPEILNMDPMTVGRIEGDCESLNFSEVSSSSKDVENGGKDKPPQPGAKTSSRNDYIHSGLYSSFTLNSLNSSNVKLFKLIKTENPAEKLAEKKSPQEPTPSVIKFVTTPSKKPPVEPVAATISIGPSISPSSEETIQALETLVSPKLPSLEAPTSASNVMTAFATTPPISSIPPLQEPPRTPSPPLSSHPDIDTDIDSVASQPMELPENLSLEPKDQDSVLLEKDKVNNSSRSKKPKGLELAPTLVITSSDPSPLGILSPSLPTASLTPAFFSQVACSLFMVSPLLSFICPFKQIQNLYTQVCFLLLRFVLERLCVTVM
Procedure, shortened: as §1

ETV2 = target: T4, ETV2 (Homo sapiens, UniProt O00321 1-342); settings: protein: recombinant; tags: N-terminal GST; dsDNA, one strand shown
T4 sequence: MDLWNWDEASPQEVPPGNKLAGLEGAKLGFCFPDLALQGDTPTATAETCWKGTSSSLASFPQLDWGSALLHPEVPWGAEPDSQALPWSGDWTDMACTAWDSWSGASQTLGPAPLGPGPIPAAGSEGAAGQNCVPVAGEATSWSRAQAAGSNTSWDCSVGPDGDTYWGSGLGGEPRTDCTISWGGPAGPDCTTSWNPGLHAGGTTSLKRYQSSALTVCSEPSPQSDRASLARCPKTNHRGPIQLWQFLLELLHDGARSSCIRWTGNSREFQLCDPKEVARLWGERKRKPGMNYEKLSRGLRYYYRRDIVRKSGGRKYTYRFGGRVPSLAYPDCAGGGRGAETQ
Procedure, shortened: as §1

ELF3 = target: T5, ELF3 (Homo sapiens, UniProt P78545 1-371); settings: protein: recombinant; tags: N-terminal GST; dsDNA, one strand shown
T5 sequence: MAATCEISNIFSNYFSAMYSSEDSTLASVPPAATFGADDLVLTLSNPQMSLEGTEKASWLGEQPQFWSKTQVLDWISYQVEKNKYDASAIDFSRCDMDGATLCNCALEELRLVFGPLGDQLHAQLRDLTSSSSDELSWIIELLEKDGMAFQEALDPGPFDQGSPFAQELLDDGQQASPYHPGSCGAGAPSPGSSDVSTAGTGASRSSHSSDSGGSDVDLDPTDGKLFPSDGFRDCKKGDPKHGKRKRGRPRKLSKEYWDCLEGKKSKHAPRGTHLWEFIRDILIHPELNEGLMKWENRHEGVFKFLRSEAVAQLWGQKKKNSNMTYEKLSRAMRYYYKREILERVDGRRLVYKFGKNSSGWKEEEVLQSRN
Procedure, shortened: as §1

CRX = CRX (Homo sapiens, UniProt O43186 1-299); settings: protein: recombinant; tags: N-terminal GST; dsDNA, one strand shown
Chain of CRX (O43186 whole entry): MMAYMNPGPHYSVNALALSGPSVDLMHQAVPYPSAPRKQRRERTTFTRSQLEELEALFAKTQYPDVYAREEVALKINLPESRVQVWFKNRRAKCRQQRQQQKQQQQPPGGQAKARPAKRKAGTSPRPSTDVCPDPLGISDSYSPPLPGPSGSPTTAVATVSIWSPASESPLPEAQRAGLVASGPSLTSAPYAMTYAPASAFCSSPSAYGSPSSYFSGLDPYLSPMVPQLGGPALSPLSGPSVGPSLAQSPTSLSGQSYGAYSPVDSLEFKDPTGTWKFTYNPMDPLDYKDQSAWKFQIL
Procedure, shortened: as §1

ETV1 = ETV1 (Homo sapiens, UniProt P50549 1-477); settings: protein: recombinant; tags: N-terminal GST; dsDNA, one strand shown
Chain of ETV1 (P50549 whole entry): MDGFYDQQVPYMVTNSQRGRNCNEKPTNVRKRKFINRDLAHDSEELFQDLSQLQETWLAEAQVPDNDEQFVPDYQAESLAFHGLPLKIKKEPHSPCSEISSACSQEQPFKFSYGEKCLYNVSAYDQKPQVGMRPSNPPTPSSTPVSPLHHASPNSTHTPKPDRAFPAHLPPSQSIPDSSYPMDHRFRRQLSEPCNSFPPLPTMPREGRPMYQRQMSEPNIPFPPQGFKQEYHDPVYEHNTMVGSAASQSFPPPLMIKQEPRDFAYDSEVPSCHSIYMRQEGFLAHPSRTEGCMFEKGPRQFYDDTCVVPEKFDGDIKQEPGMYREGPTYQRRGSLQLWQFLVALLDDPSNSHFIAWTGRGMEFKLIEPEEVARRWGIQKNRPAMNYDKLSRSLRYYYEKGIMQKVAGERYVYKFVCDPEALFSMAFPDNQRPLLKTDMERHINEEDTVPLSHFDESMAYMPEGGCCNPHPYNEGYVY
Procedure, shortened: as §1

ERF = target: T6, ERF (Homo sapiens, UniProt P50548 1-548); settings: protein: recombinant; tags: N-terminal GST; dsDNA, one strand shown
T6 sequence: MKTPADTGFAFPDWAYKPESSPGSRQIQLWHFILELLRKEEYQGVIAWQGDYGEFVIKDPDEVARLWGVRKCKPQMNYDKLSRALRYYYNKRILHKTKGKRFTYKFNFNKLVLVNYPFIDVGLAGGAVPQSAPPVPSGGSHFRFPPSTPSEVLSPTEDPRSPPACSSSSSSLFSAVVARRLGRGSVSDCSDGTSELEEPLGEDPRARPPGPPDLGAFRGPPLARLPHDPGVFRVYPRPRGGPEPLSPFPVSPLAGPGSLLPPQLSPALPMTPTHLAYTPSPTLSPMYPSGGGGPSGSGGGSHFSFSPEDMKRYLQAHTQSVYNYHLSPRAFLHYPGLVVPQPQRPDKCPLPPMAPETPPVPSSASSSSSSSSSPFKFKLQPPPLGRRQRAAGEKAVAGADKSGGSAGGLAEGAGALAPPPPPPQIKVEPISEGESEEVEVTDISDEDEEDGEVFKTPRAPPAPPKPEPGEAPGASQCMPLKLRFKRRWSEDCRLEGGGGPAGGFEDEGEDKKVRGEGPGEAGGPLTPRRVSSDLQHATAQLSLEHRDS
Procedure, shortened: as §1

ETV3L = target: T7, ETV3L (Homo sapiens, UniProt Q6ZN32 1-361); settings: protein: recombinant; tags: N-terminal GST; dsDNA, one strand shown
T7 sequence: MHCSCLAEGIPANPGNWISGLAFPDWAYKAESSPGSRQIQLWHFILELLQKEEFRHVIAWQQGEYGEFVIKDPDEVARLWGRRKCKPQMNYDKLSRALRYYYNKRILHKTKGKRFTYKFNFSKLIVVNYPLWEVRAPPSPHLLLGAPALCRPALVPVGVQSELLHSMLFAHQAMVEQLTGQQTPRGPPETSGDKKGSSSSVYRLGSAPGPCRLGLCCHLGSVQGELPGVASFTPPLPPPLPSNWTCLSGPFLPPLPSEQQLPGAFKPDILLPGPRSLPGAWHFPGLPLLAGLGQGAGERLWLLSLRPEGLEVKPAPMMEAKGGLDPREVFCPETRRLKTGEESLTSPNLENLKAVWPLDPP
Procedure, shortened: as §1

ETS2 = target: T8, ETS2 (Homo sapiens, UniProt P15036 1-469); settings: protein: recombinant; tags: N-terminal GST; dsDNA, one strand shown
T8 sequence: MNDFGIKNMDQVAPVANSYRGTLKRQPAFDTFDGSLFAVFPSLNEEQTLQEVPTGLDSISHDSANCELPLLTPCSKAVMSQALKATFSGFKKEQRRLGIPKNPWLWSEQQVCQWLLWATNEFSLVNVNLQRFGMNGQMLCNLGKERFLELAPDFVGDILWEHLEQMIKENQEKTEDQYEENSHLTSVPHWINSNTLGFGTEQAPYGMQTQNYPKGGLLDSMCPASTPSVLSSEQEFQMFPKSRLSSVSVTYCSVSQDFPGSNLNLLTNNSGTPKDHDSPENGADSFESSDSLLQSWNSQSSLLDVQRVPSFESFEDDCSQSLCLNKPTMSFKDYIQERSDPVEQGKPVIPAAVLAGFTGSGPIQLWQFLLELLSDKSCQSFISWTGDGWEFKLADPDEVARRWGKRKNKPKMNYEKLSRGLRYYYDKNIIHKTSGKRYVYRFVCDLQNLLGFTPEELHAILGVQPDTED
Procedure, shortened: as §1

SPDEF = target: T9, SPDEF (Homo sapiens, UniProt O95238 1-335); settings: protein: recombinant; tags: N-terminal GST; dsDNA, one strand shown
T9 sequence: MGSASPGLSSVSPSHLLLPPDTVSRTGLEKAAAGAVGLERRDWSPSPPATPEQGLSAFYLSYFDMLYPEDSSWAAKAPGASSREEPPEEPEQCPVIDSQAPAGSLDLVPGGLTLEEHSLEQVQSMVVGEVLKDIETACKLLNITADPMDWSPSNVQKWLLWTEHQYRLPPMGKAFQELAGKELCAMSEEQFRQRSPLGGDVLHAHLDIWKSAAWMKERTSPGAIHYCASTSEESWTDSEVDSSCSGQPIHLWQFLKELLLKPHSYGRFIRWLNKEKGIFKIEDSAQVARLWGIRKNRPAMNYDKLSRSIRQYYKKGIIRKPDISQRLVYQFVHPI
Procedure, shortened: as §1

ETV7 = target: T10, ETV7 (Homo sapiens, UniProt Q9Y603 1-341); settings: protein: recombinant; tags: N-terminal GST; dsDNA, one strand shown
T10 sequence: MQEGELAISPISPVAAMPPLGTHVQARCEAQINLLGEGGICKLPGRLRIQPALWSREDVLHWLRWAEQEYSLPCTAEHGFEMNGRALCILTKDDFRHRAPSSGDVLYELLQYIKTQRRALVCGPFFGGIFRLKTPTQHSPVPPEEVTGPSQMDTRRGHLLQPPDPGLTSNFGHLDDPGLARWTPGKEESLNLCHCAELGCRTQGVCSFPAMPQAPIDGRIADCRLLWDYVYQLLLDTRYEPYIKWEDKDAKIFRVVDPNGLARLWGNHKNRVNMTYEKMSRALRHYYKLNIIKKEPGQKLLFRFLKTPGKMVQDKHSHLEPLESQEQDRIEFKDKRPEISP
Procedure, shortened: as §1

ELF5 = target: T11, ELF5 (Homo sapiens, UniProt Q9UKW6-2 1-255); settings: protein: recombinant; tags: N-terminal GST; dsDNA, one strand shown
T11 sequence: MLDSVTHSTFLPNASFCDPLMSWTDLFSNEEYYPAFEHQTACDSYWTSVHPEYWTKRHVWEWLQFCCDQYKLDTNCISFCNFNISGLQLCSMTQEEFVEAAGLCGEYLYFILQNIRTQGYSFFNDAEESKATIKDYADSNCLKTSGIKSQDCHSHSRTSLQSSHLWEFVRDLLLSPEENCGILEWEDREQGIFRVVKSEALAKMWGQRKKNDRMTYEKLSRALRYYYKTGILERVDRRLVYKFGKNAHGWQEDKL
Procedure, shortened: as §1

ETV3 = target: T12, ETV3 (Homo sapiens, UniProt P41162-2 1-143); settings: protein: recombinant; tags: N-terminal GST; dsDNA, one strand shown
T12 sequence: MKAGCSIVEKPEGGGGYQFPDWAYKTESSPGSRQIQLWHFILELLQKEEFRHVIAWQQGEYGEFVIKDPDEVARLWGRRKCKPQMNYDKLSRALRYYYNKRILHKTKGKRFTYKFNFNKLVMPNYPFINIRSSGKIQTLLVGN
Procedure, shortened: as §1

ETV6 = ETV6 (Homo sapiens, UniProt P41212 1-452); settings: protein: recombinant; tags: N-terminal GST; dsDNA, one strand shown
Chain of ETV6 (P41212 whole entry): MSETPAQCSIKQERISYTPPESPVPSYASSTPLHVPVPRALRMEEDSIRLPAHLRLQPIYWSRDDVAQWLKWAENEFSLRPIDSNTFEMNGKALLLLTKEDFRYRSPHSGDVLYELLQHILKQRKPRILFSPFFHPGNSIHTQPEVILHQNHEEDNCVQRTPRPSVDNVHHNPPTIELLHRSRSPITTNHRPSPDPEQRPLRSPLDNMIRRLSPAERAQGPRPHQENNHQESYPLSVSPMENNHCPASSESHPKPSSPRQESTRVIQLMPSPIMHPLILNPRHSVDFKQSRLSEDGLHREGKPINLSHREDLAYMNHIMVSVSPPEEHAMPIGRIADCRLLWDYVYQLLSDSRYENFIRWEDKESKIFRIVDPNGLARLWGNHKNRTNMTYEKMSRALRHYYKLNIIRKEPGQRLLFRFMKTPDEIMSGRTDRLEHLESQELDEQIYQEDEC
Procedure, shortened: as §1

Sequence	binding signal (FEV)	binding signal (ETV5)	binding signal (HSF1)	binding signal (SPIC)	binding signal (ELF4)	binding signal (ELK4)	binding signal (ETV2)	binding signal (ELF3)	binding signal (CRX)	binding signal (ETV1)	binding signal (ERF)	binding signal (ETV3L)	binding signal (ETS2)	binding signal (SPDEF)	binding signal (ETV7)	binding signal (ELF5)	binding signal (ETV3)	binding signal (ETV6)
CTTTTC	1.39 fold enrichment (6-mer frequency, TF over GST control)	1.44 fold enrichment (6-mer frequency, TF over GST control)	1.5 fold enrichment (6-mer frequency, TF over GST control)	1.45 fold enrichment (6-mer frequency, TF over GST control)	1.43 fold enrichment (6-mer frequency, TF over GST control)	1.49 fold enrichment (6-mer frequency, TF over GST control)	1.48 fold enrichment (6-mer frequency, TF over GST control)	1.48 fold enrichment (6-mer frequency, TF over GST control)	1.25 fold enrichment (6-mer frequency, TF over GST control)	1.4 fold enrichment (6-mer frequency, TF over GST control)	1.33 fold enrichment (6-mer frequency, TF over GST control)	1.48 fold enrichment (6-mer frequency, TF over GST control)	1.33 fold enrichment (6-mer frequency, TF over GST control)	1.49 fold enrichment (6-mer frequency, TF over GST control)	1.49 fold enrichment (6-mer frequency, TF over GST control)	1.58 fold enrichment (6-mer frequency, TF over GST control)	1.69 fold enrichment (6-mer frequency, TF over GST control)	1.57 fold enrichment (6-mer frequency, TF over GST control)
TTCTAC	1.5 fold enrichment (6-mer frequency, TF over GST control)	1.55 fold enrichment (6-mer frequency, TF over GST control)	2.46 fold enrichment (6-mer frequency, TF over GST control)	1.7 fold enrichment (6-mer frequency, TF over GST control)	1.48 fold enrichment (6-mer frequency, TF over GST control)	1.59 fold enrichment (6-mer frequency, TF over GST control)	1.53 fold enrichment (6-mer frequency, TF over GST control)	1.64 fold enrichment (6-mer frequency, TF over GST control)	1.69 fold enrichment (6-mer frequency, TF over GST control)	1.56 fold enrichment (6-mer frequency, TF over GST control)	1.7 fold enrichment (6-mer frequency, TF over GST control)	1.51 fold enrichment (6-mer frequency, TF over GST control)	1.62 fold enrichment (6-mer frequency, TF over GST control)	1.5 fold enrichment (6-mer frequency, TF over GST control)	1.54 fold enrichment (6-mer frequency, TF over GST control)	1.54 fold enrichment (6-mer frequency, TF over GST control)	1.41 fold enrichment (6-mer frequency, TF over GST control)	1.49 fold enrichment (6-mer frequency, TF over GST control)
